Results reported in PubChem BioAssay (NCATS).
Records with an inconclusive call do not appear. A number with no mark means an inactive call. Activity calls are given as the source filed them. Calls come from the whole dose curve; as a rule, active = well fitted inhibition curve with a large enough effect; inconclusive = small, poorly fitted or top-dose-only effect; inactive = flat fitted curve, though single readings scatter.

system: CP237; assay: qHTS profiling for inhibitors of Plasmodium falciparum proliferation (AID 504749); note: nearly all actives have a fitted effect of over 60% in size;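 for activity, negative = inhibition: 0% = DMSO vehicle and full inhibition = artemisinin control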; conditions: P. falciparum in erythrocytes, SYBR Green DNA, 72 h; series mostly up to 28.7 µM; activity, negative = inhibition: at the top concentration
Summary of the method: (§1)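 SYBR Green fluorescence of parasite DNA, read after lysis and overnight dark incubation, measured growth over 72 h in erythrocyte culture at 0.3% parasitemia and 2.5% hematocrit. Data normalised to DMSO and 0.29 uM artemisinin, with plate-drift correction.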
Potency is the fitted concentration of half-maximal effect.

SMILES | Potency | activity, negative = inhibition [%]
CN(C)c1ccc(C(=C2C=CC(=[N+](C)C)C=C2)c2ccc(N(C)C)cc2)cc1 | 199 nM (active) | –
CCc1cc(C(N)=S)ccn1 | – | 1.02
NC(=O)N1c2ccccc2CC(=O)c2ccccc21 | – | 1.76
Cc1nnc(NS(=O)(=O)c2ccc(N)cc2)s1 | – | -1.14
CCN(C)C(=O)Oc1cccc([C@H](C)N(C)C)c1 | – | -0.439
CNC1CCCN(c2c(F)cc3c(=O)c(C(=O)O)cn(C4CC4)c3c2OC)C1 (centres undefined) | – | -3.72
COc1cc(NCc2ccc3nc(N)nc(N)c3c2C)cc(OC)c1OC | 141 nM (active) | –

system: CP238; assay: as above; conditions: P. falciparum in erythrocytes, SYBR Green DNA, 72 h; series mostly up to 28.7 µM; activity, negative = inhibition: at the top concentration
Summary of the method: as §1

SMILES | activity, negative = inhibition | Potency
Cn1nnc2c(C(N)=O)ncn2c1=O | 5.48% | –
CC(C)OC(=O)C(C(=O)OC(C)C)=C1SC=CS1 | 3.1% | –
CC1=NN(c2ccccc2)C(=O)C1 | 0.513% | –
COC(=O)Nc1nc2ccc(Sc3ccccc3)cc2[nH]1 | -1.1% [at 12.8 µM] | –
CCc1c2c(nc3ccc(OC(=O)N4CCC(N5CCCCC5)CC4)cc13)-c1cc3c(c(=O)n1C2)COC(=O)[C@]3(O)CC | 4.37% | –
Cc1noc(NS(=O)(=O)c2ccc(N)cc2)c1C | 1.05% | –
CN1CCN(c2c(F)cc3c(=O)c(C(=O)O)cn4c3c2OCN4C)CC1 | 0.111% | –
S=P(N1CC1)(N1CC1)N1CC1 | 0.681% | –
CC[C@H](NC(C)C)[C@H](O)c1ccc(O)c2[nH]c(=O)ccc12 | 3.07% | –
CC[C@H](C)C(=O)O[C@H]1C[C@@H](C)C=C2C=C[C@H](C)[C@H](CC[C@@H]3C[C@@H](O)CC(=O)O3)[C@H]21 | 2.19% | –
CC(C)(Sc1cc(C(C)(C)C)c(O)c(C(C)(C)C)c1)Sc1cc(C(C)(C)C)c(O)c(C(C)(C)C)c1 | 5.71% [at 12.8 µM] | –
Cc1ncc([N+](=O)[O-])n1CCO | 0.325% | –
CCCc1cc(C(N)=S)ccn1 | 2.59% | –
CCCN[C@H]1CCc2nc(N)sc2C1 | -0.205% | –
COC(=O)Nc1nc2ccc(C(=O)c3ccccc3)cc2[nH]1 | 7.45% [at 12.8 µM] | –
CC(C)(C#N)c1cc(Cn2cncn2)cc(C(C)(C)C#N)c1 | -4.38% | –
COc1c(N2CCNC(C)C2)c(F)cc2c(=O)c(C(=O)O)cn(C3CC3)c12 (centres undefined) | -21.2% | –
O=C(O)c1cc(=O)[nH]c(=O)[nH]1 | 6.17% | –
CNS(=O)(=O)Cc1ccc2[nH]cc(CCN(C)C)c2c1 | -4.38% | –
CCOc1cc(N)c(Cl)cc1C(=O)NCC1CN(Cc2ccc(F)cc2)CCO1 (centres undefined) | – | 11200 nM (active)
CCC(C)(C)c1ccc(CC(C)CN2C[C@@H](C)O[C@@H](C)C2)cc1 (some centres undefined) | -2.83% | –
CN(C)c1ccc(C(=C2C=CC(=[N+](C)C)C=C2)c2ccc(N(C)C)cc2)cc1 | – | 398 nM (active)
COc1ccc(C(=O)CC(=O)c2ccc(C(C)(C)C)cc2)cc1 | 0.01% | –
CCc1cc(C(N)=S)ccn1 | 1.4% | –
NC(=O)N1c2ccccc2CC(=O)c2ccccc21 | 0.629% | –
Cc1nnc(NS(=O)(=O)c2ccc(N)cc2)s1 | 13.9% | –
CCN(C)C(=O)Oc1cccc([C@H](C)N(C)C)c1 | 4.65% | –
CNC1CCCN(c2c(F)cc3c(=O)c(C(=O)O)cn(C4CC4)c3c2OC)C1 (centres undefined) | -1.56% | –
COc1cc(NCc2ccc3nc(N)nc(N)c3c2C)cc(OC)c1OC | – | 631 nM (active)

system: CP247; assay: as above; conditions: P. falciparum in erythrocytes, SYBR Green DNA, 72 h; series mostly up to 28.7 µM; activity, negative = inhibition: at the top concentration
Summary of the method: as §1

SMILES | activity, negative = inhibition | Potency
Cn1nnc2c(C(N)=O)ncn2c1=O | -1.38% | –
CC(C)OC(=O)C(C(=O)OC(C)C)=C1SC=CS1 | 5.64% | –
CC1=NN(c2ccccc2)C(=O)C1 | 0.633% | –
COC(=O)Nc1nc2ccc(Sc3ccccc3)cc2[nH]1 | 3.35% [at 12.8 µM] | –
CCc1c2c(nc3ccc(OC(=O)N4CCC(N5CCCCC5)CC4)cc13)-c1cc3c(c(=O)n1C2)COC(=O)[C@]3(O)CC | 5.37% | –
Cc1noc(NS(=O)(=O)c2ccc(N)cc2)c1C | 8.04% | –
CN1CCN(c2c(F)cc3c(=O)c(C(=O)O)cn4c3c2OCN4C)CC1 | 0.289% | –
S=P(N1CC1)(N1CC1)N1CC1 | 5.7% | –
CC[C@H](NC(C)C)[C@H](O)c1ccc(O)c2[nH]c(=O)ccc12 | 2.89% | –
CC[C@H](C)C(=O)O[C@H]1C[C@@H](C)C=C2C=C[C@H](C)[C@H](CC[C@@H]3C[C@@H](O)CC(=O)O3)[C@H]21 | -5.22% | –
CC(C)(Sc1cc(C(C)(C)C)c(O)c(C(C)(C)C)c1)Sc1cc(C(C)(C)C)c(O)c(C(C)(C)C)c1 | 3.38% [at 12.8 µM] | –
Cc1ncc([N+](=O)[O-])n1CCO | 0.564% | –
CCCc1cc(C(N)=S)ccn1 | 4.09% | –
CCCN[C@H]1CCc2nc(N)sc2C1 | 5.72% | –
COC(=O)Nc1nc2ccc(C(=O)c3ccccc3)cc2[nH]1 | -14.5% [at 12.8 µM] | –
CC(C)(C#N)c1cc(Cn2cncn2)cc(C(C)(C)C#N)c1 | 6.19% | –
COc1c(N2CCNC(C)C2)c(F)cc2c(=O)c(C(=O)O)cn(C3CC3)c12 (centres undefined) | -11.6% | –
O=C(O)c1cc(=O)[nH]c(=O)[nH]1 | 2.71% | –
CNS(=O)(=O)Cc1ccc2[nH]cc(CCN(C)C)c2c1 | 3.64% | –
CCOc1cc(N)c(Cl)cc1C(=O)NCC1CN(Cc2ccc(F)cc2)CCO1 (centres undefined) | – | 7080 nM (active)
CCC(C)(C)c1ccc(CC(C)CN2C[C@@H](C)O[C@@H](C)C2)cc1 (some centres undefined) | 0.515% | –
CN(C)c1ccc(C(=C2C=CC(=[N+](C)C)C=C2)c2ccc(N(C)C)cc2)cc1 | – | 355 nM (active)
COc1ccc(C(=O)CC(=O)c2ccc(C(C)(C)C)cc2)cc1 | 6.56% | –
CCc1cc(C(N)=S)ccn1 | 5.83% | –
NC(=O)N1c2ccccc2CC(=O)c2ccccc21 | 7.74% | –
Cc1nnc(NS(=O)(=O)c2ccc(N)cc2)s1 | 11.6% | –
CCN(C)C(=O)Oc1cccc([C@H](C)N(C)C)c1 | 6.56% | –
COc1cc(NCc2ccc3nc(N)nc(N)c3c2C)cc(OC)c1OC | – | 447 nM (active)
